# Experimental data reported in PubChem BioAssay (NCI).
# About 83,000 compounds went through this panel and 20% of them were active in at least one assay; those are over-represented in the sample as a whole.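 Plates (96-well) were seeded with cells, treated with compound at one concentration, and incubated for 48 hours before percent growth was determined.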 Values without a mark were called inactive. Calls of active or inactive are those of the source. Rule for the calls: active = growth percent below 10; inactive = the rest.
# System: A549/ATCC NSCLC
# Assay: NCI-60 one-dose screen, 48 h (100 = growth as untreated, 0 = no growth, -100 = all killed)
# Details: 10 µM
row,SMILES,growth
1,COc1ccc2c(c1)CC=C1[C@@H]2CC[C@]2(C)C(=O)/C(=N/O)C[C@@H]12,99.4%
2,CC(C)(C)OC(=O)CN1CCc2c(sc3ncnc(N/N=C/c4ccccc4Br)c23)C1,77.6%
3,COc1cc(/C=C/c2cc(/C=C/c3ccc(O)c(OC)c3)n(C(=O)Nc3ccccc3Cl)n2)ccc1O,8.75% (active)
4,O=C(CSc1nnc(-c2ccc(Cl)cc2)o1)Nc1ccc(C(=O)/C=C/c2ccc(Cl)cc2)cc1,95.6%
5,Nc1nc(Cn2c(-c3nonc3N)nc3ccccc32)nc(N2CCCCC2)n1,93.1%
6,CC(C)N(CCOc1ccc(-c2nc3sccn3c2-c2ccnc(S(C)(=O)=O)n2)cc1)C(C)C,105%
7,O=C1CSC(=S)N1/N=C/c1ccc(Cl)s1,103%
8,CCN(CC)CCOC(=O)c1cc(OCc2ccccc2)c(OCc2ccccc2)c(OCc2ccccc2)c1,42.5%
9,CNC(=O)c1cc(Oc2ccc3c(c2)sc2nc(-c4ccc(N)cc4)cn23)ccn1,24.5%
10,COc1ccc(-c2cc(-c3ccc(Cl)cc3)nc(SCCCCCCC(=O)NO)n2)cc1OC,58.5%
11,O=C(O)COc1c(Cl)cc([N+](=O)[O-])cc1Cl,81.7%
12,COC(=O)C1(O)NC(=C(C#N)C#N)C(C#N)=C1C(=O)c1ccc(OC)c(OC)c1 (stereo unspecified),91.9%
13,COc1ccc(C2=Cn3c(CCC(=O)c4nc5ccccc5[nH]4)nnc3SC2)cc1,106%
14,COc1cc2cc(Oc3ccc(NC(=O)c4cc(C(F)(F)F)cc(C(F)(F)F)c4)cc3)c(C)nc2cc1OC,30.7%
15,Oc1ccc(/C=N/N=C2c3ccccc3-c3ccccc32)c(O)c1,54.8%
16,COc1cccc(C2C(C#N)=C(N)Oc3cc(N)ccc32)c1 (stereo unspecified),20.2%
17,COc1ccc(C(c2ccc(OCCN(C)C)cc2)c2cc3ccccc3c3ccccc23)cc1 (stereo unspecified),55%
18,Clc1nc2ccc(Br)cc2cc1-c1nc2ccccc2[nH]1,17.2%
19,Cc1cccc(N=Cc2ccccc2O)c1C,88.2%
20,CC(C)c1ccc(C(C)C(=O)N(CC2=C(C(C)c3ccccn3)c3ccccc3C2)C(C)C)cc1 (stereo unspecified),36%
21,CC(=O)N[C@H](C(=O)N[C@@H](CCCNC(=N)N)C(=O)N[C@@H](CCCCN)C(=O)N[C@@H](CCCNC(=N)N)C(=O)NC(C(=O)N[C@@H](CC(C)C)C(=O)N[C@@H](CCCNC(=N)N)C(=O)N[C@@]1(C)CCC/C=C\CCC[C@@](C)(C(=O)N[C@@H](CCCNC(=N)N)C(=O)N[C@@H](CCC(=O)O)C(=O)N[C@@H](CC(C)C)C(=O)N[C@H](C(=O)N[C@@H](CCC(=O)O)C(N)=O)C(C)C)NC(=O)[C@H](CCC(N)=O)NC(=O)[C@H](CC(C)C)NC(=O)[C@H](CC(C)C)NC1=O)[C@@H](C)O)C(C)C (stereo partly specified),27.8%
22,COc1cc2c(cc1NC(=O)C(Cl)Cl)-c1ccc(NC(=O)C(Cl)Cl)cc1C2,-4.92% (active)
23,CC1OC2CC(=O)OC2C2=C1C(=O)c1c(O)c3c(c(O)c1C2=O)C1CC(O)C3(O)C(C)O1 (stereo unspecified),2.66% (active)
24,COc1cc(-c2csc(NC(=O)Nc3ccc(Cl)c(C(F)(F)F)c3)n2)cc(OC)c1OC,0.191% (active)
25,COc1cc2cc(Oc3ccc(NC(=O)Nc4ccc(C(F)(F)F)cc4)cc3)c(C)nc2cc1OC,32.4%
26,COc1ccc(/C=C/C(=O)C(=O)/C=C/c2ccc(OC)c(OC)c2)cc1OC,69.9%
